From PubChem BioAssay AID624331 (National Center for Advancing Translational Sciences (NCATS), 2012)
Inconclusive results are not listed. Activity calls are given as the source filed them. The call rests on the fitted dose curve; in most records, active means well fitted activation curve with a large enough effect; inconclusive means small, poorly fitted or top-dose-only effect; inactive means no such curve, though single readings can be large or run the other way.

assay: qHTS assay for re-activators of p53 using a Luc reporter: Hit Validation with no p53 Expressed; details: p53-null cells, luciferase reporter counter-screen; series mostly up to 46.1 µM; activity change, positive = activation: at the top concentration; further: 0% is about no effect
Summary of the method: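 Counter-screen of primary hits in a cell line not transfected with p53, in Opti-MEM with 10% FBS; compounds at several concentrations (10 mM stock, 1:5; top 46.1 µM in well), 24 h at 37 deg C, 5% CO2. Luminescence read after 10 min with Amplite reagent.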

SMILES | activity change, positive = activation
O=C(Oc1ccccc1/C=C\C(=O)c1cc2ccccc2o1)c1cccc(F)c1 | 4.1% (inactive)
Cc1ccc(C(=O)CC(=O)COc2ccc(Cl)cc2)cc1 | 90% (inactive)
CC(=O)Nc1ccc(SCC(=O)c2cc(C)n(-c3ccccc3)c2C)cc1 | 8.62% (inactive)
CCOc1ccc(-c2cnc3ccccc3n2)cc1 | -34.8% (inactive)
COc1cccc(/C=C2\Oc3ccc(O)cc3C2=O)c1O | -7.69% (inactive)
Clc1ccc(Nc2nc(-c3cccs3)cs2)nc1 | 32.8% (inactive)
CCc1ccc(OCC(=O)NC(NC(=S)Nc2ccccc2C)C(Cl)(Cl)Cl)cc1 (stereo not given) | -20.1% (inactive)
COc1ccc(C2=NN(C(C#N)c3ccc(OC)cc3)C(c3ccccc3)C2)cc1 (stereo not given) | -12.3% (inactive)
Cc1ccc(NC(=O)NC(=O)CN2CCC(C(N)=O)CC2)c(C)c1 | 80.7% (inactive)
COc1cc(C(=O)NCCc2cn3ccc(C)cc3n2)cc(OC)c1OC | -28.5% (inactive)
O=C(NNc1c2ccccc2nc2ccccc12)c1ccc(O)cc1 | 9.35% (inactive)
CCOC(=O)C(C(C)=O)C(c1ccc(OC)cc1)C(C(C)=O)C(=O)OCC (stereo not given) | -8.98% (inactive)
O=C(N/N=C/c1sc(=O)[nH]c1-[n+]1ccc2ccccc2c1)c1ccccc1[O-] | -12.2% (inactive)
O=C(O)C1CC(=O)N(c2ccc(Br)cc2)C1 (stereo not given) | 40.9% (inactive)
CCOC(=O)N1CCN(S(=O)(=O)c2ccc(C(=O)NNc3nc4cc(C)cc(C)c4s3)cc2)CC1 | -4.06% (inactive)
Cc1cccc2nc(CNc3ccc(F)cc3)cn12 | -5.96% (inactive)
N#C/C(=C\c1ccc(OCc2ccc(Br)cc2)cc1)C(=O)Nc1cccc(C(=O)O)c1 | 25.2% (inactive)
CC(C)[C@H](NC(=O)c1ccc(Cl)cc1Cl)C(=O)NNc1cccc(C(=O)O)c1 | 73.4% (inactive)
COc1cc(N/N=C/c2ccccc2O)ncn1 | 36.9% (inactive)
CN(C)c1cccc(C(=O)NNC(=O)CN2C(=O)C3CC=CCC3C2=O)c1 (stereo not given) | 38.2% (inactive)

SMILES | activity change, positive = activation
CC(OC(=O)c1cccc([N+](=O)[O-])c1)C(=O)N1CCc2ccccc21 (stereo not given) | -25.6% (inactive)
C/C(=N\NC(=O)c1cc(C)nc2ccccc12)c1ccccn1 | -10.9% (inactive)
COc1ccc2nc(SCc3ccccc3)nc(C)c2c1 | 35.8% (inactive)
Clc1ccc(C2=NNC(=NCC3CCCO3)SC2)cc1 (stereo not given) | -17% (inactive)
O=C(c1cnn(-c2ccccc2)c1)c1ccccc1O | 53.1% (inactive)
COc1ccc(NC(=O)/C(Cl)=C(/Cl)S(=O)(=O)Cc2ccc(C)cc2)cn1 | -66.8% (inactive)
Cc1cccc(C)c1Nc1c(-c2ccccn2)nc2ccccn12 | -50% (inactive)
COc1cccc(/C=N/NC(=O)c2nc(-c3ccccc3)cc(-c3ccccc3)n2)c1O | 2.35% (inactive)
COC(=O)Cc1n[nH]c(=S)[nH]c1=O | -10.7% (inactive)
CCOP(=O)(OCC)C(NC(=O)Nc1ccccc1)C(N)=O (stereo not given) | -30.4% (inactive)
O=C(NCc1ccc(-c2nc3ccccc3s2)cc1)c1cc2ccccc2o1 | 17.4% (inactive)
Cc1cc(C)c2nc(NNC(=O)c3ccc(S(=O)(=O)N4CCCC(C)C4)cc3)sc2c1 (stereo not given) | 0.359% (inactive)
C/C(=N\NC(=S)NC(C)C)c1ccc(Cl)s1 | -31.2% (inactive)
COc1ccc(N=C(N)SCc2ccccn2)cc1 | 12.5% (inactive)
C/C(=N\N=c1/scc(C)n1Cc1ccco1)c1cccc([N+](=O)[O-])c1 | 26.8% (inactive)
COc1ccc(NC(=O)CN(C)CC(=O)Nc2ccccc2SC)cc1 | -37.7% (inactive)
O=C(/C=C/Nc1ccccc1F)c1cccs1 | 40.9% (inactive)
O=c1oc(CCO)cc2ccc(C#Cc3ccsc3)cc12 | 4.75% (inactive)
Cc1cccc(NC(=O)c2ccccn2)c1C | 32.6% (inactive)
CNC(=S)N/N=C/c1cc(Br)cc(Br)c1O | -14.3% (inactive)
